# Data published in PubChem BioAssay.
# The source made the active and inactive calls. Unless noted, how the calls were made is not given here.
# Experiments:
# [1] = compounds binding Alexa647 anti-His antibody – biochemical, small-molecule microarray, 635 nm fluorescence, artefact control for SMM control protein annotation, primary screen (AID 1128); conditions: higher = more signal;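 further: score merges feature fluorescence with signal-to-noise for each printed compound spot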
# [2] = tested on: Human papillomavirus type 1a E7 protein (residues 1-88); assay: HPV1a E7 small-molecule binders, primary screen, biochemical, small-molecule microarray, residues 1-88, 635 nm (AID 1129); conditions: small-molecule microarray binding, fluorescence 635 nm; higher = more signal
# [3] = molecular target: Focal adhesion kinase 1 (Homo sapiens) (UniProt Q05397); assay: PTK2 protein binding on printed compound slides – biochemical, small-molecule microarray, 635/667 nm fluorescence, BSA, DTT, primary screen (AID 1130); conditions: 635 nm fluorescence, higher = more signal;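 further: composite of spot emission at 667 nm and signal to noise over triplicate slides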
# [4] = tested on: Fibrinogen (Alexa647-labelled); assay: Alexa647-fibrinogen binding to printed small molecules – biochemical, small-molecule microarray, 635/667 nm fluorescence, artefact control for SMM control-protein annotation, profiling panel (AID 1131); conditions: fibrinogen-A647 binding fluorescence, higher = more signal;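 further: z-score merges 667 nm fluorescence with per-spot signal-to-noise over triplicate slides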
# [5] = molecular target: Follistatin (Homo sapiens) (UniProt P19883); assay: FST protein binding to printed compounds – biochemical, small-molecule microarray, 635/667 nm fluorescence, primary screen (AID 1132); conditions: 635 nm fluorescence, higher = more signal
# [6] = molecular target: Fibroblast growth factor 2 (Homo sapiens) (UniProt P09038); assay: basic fibroblast growth factor binding to printed compounds – biochemical, small-molecule microarray, 635/667 nm fluorescence, primary screen (AID 1133); conditions: FGF2, fluorescence 635/667, higher = more signal
# [7] = JC-1 mitochondrial potential readout, lung cancer cells – cell-based, A549, JC-1 fluorescence, basal, 24 h, 100 nL, profiling panel (AID 1138); conditions: higher = more signal;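 further: A549 lung adenocarcinoma cells under basal conditions with no added stimulus; test concentration not given here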
# Lefty1 = Lefty1 protein binding to printed compounds – biochemical, small-molecule microarray, 635/667 nm fluorescence, primary screen (AID 1139); conditions: fluorescence 635/667, higher = more signal
# [8] = tested on: wheat germ agglutinin (Triticum aestivum), Alexa647-labelled; assay: Alexa647-WGA lectin binding to printed small molecules – biochemical, small-molecule microarray, 635/667 nm fluorescence, artefact control for SMM control-protein annotation, profiling panel (AID 1140); conditions: WGA-A647 binding, 635 nm fluorescence, higher = more signal;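 further: score merges 667 nm feature emission with signal to noise over triplicate slides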
# [9] = molecular target: Luciferin 4-monooxygenase (Photinus pyralis) (UniProt P08659); assay: inhibition of purified Photinus pyralis luciferase – biochemical, luminescence, purified enzyme, 2006 set, primary screen (AID 1141); conditions: purified firefly luciferase, SteadyGlo luminescence, 30 min; higher = more signal, called active from +8 up or from −8 down;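 further: cell-free assay with purified firefly luciferase at 100 ng per well in PBS; test concentration not given here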
# [10] = tested on: Wnt5a (protein binding on small-molecule microarray); assay: small molecules binding Wnt5a protein – biophysical, small-molecule microarray, 635/667 nm fluorescence, primary screen (AID 1142); conditions: 635 nm fluorescence, higher = more signal;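 further: fluorescence read at 667 nm with signal to noise per printed feature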
# [11] = ATP-based viability of Huh7 replicon cells – cell-based, CellTiter-Glo luminescence, basal, 48 h, cytotoxicity control for HCV replication inhibitor project, primary screen (AID 1143); conditions: higher = more signal, called active from +8 up or from −8 down;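 further: Huh7 hepatoma cells carrying a hepatitis C replication reporter with no stimulus; test concentration not given here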
# [12] = Pseudomonas biofilm growth suppression – PAO1 strain, BacTiter-Glo luminescence, LB-PBS, primary screen (AID 1144); conditions: P. aeruginosa PAO1 biofilm, 12 h, higher = more signal
# [13] = basal CRE-LacZ reporter activity in PC12 – cell-based, unstimulated, primary screen (AID 1145); conditions: no forskolin, luminescence, 4.5 h, higher = more signal, called active from +8 up or from −8 down
# [14] = forskolin-driven CRE-LacZ activity in PC12 – cell-based, CRE-LacZ reporter, forskolin-stimulated, primary screen (AID 1146); conditions: luminescence, 4.5 h, higher = more signal, called active from +8 up or from −8 down;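 further: PC12 cells with 6xCRE LacZ reporter stimulated by forskolin 10 µM; beta-galactosidase reporter signal reflecting CREB driven transcription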
# [15] = molecular target: Streptavidin (Streptomyces avidinii) (UniProt P22629); assay: compounds binding control protein streptavidin – biophysical, small-molecule microarray, 635/667 nm fluorescence, artefact control for SMM compound annotation, primary screen (AID 1147); conditions: higher = more signal;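 further: signal reflects streptavidin binding to arrayed compounds as a control protein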
# [16] = probe aInhba binding on compound microarray – biochemical, small-molecule microarray, 635/667 nm fluorescence, primary screen (AID 1148); conditions: higher = more signal;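 further: score merges 667nm spot fluorescence with signal-to-noise for antibody binding to printed compounds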
# Torsin-1A (Homo sapiens) [17] = molecular target: Torsin-1A (Homo sapiens) (UniProt O14656); assay: TOR1A wild-type binding on microarray – cell lysate, small-molecule microarray, lysate, 635/667 nm, primary screen (AID 1149); conditions: COS7 hTOR1A-WT lysate, 635 nm fluorescence, higher = more signal
# Torsin-1A (Homo sapiens) [18] = molecular target: Torsin-1A (Homo sapiens) (UniProt O14656); assay: torsin A mutant lysate binding on microarrays – cell lysate, small-molecule microarray, COS7 lysate, 635/667 nm fluorescence, primary screen (AID 1150); conditions: COS7 hTOR1A mutant lysate, 635 nm fluorescence, higher = more signal;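 further: score pools 667 nm emission and signal to noise measuring lysate protein binding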
# [19] = tested on: Sonic hedgehog protein (Shh); assay: Sonic hedgehog microarray binding compounds – biochemical, small-molecule microarray, 635/667 nm fluorescence, primary screen (AID 1151); conditions: 635 nm fluorescence, higher = more signal;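 further: Shh protein binding to compounds spotted on small-molecule microarray slides; score combines spot fluorescence intensity with signal-to-noise across triplicate slides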
# Chain of Focal adhesion kinase 1 (Homo sapiens) (Q05397 whole entry, looked up): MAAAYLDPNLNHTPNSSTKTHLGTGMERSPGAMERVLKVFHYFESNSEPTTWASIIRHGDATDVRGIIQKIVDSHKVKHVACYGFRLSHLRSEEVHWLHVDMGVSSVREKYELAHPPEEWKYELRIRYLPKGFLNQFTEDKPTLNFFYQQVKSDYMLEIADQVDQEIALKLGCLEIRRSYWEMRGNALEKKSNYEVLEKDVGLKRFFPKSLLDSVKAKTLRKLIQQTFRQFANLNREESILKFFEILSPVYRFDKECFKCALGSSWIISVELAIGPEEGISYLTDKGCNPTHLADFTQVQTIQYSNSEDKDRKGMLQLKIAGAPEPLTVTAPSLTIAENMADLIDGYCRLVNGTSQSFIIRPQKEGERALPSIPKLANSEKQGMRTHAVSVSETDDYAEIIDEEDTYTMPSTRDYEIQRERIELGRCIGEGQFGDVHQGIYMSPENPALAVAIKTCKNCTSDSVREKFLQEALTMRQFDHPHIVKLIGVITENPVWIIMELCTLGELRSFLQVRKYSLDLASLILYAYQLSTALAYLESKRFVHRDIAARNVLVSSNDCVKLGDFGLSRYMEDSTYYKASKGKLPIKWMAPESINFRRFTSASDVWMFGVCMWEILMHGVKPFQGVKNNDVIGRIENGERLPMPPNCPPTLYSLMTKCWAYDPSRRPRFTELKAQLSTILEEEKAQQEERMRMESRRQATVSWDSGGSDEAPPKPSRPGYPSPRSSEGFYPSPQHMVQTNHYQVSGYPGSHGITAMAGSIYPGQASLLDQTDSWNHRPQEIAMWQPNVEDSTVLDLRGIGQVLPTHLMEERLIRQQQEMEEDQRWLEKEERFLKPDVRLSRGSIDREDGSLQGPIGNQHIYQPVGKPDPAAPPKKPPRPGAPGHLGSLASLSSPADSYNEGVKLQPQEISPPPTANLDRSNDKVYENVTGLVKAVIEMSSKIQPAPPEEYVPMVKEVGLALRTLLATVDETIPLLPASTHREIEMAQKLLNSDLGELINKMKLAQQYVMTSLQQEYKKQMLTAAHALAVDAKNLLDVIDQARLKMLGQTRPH
# Chain of Fibroblast growth factor 2 (Homo sapiens) (P09038 whole entry, looked up): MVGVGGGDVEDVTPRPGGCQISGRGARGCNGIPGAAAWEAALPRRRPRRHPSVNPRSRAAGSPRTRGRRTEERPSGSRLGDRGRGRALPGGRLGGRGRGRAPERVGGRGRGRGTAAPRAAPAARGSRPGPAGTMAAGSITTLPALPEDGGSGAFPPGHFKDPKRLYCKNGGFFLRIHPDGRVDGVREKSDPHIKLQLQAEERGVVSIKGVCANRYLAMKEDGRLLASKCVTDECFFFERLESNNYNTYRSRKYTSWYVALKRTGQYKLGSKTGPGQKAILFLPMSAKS
# Chain of Streptavidin (Streptomyces avidinii) (P22629 whole entry, looked up): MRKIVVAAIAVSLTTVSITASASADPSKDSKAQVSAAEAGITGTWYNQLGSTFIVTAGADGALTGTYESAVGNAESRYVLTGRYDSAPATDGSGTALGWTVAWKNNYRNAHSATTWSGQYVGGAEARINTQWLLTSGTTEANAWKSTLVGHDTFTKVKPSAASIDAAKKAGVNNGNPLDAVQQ
# Chain of Luciferin 4-monooxygenase (Photinus pyralis) (P08659 whole entry, looked up): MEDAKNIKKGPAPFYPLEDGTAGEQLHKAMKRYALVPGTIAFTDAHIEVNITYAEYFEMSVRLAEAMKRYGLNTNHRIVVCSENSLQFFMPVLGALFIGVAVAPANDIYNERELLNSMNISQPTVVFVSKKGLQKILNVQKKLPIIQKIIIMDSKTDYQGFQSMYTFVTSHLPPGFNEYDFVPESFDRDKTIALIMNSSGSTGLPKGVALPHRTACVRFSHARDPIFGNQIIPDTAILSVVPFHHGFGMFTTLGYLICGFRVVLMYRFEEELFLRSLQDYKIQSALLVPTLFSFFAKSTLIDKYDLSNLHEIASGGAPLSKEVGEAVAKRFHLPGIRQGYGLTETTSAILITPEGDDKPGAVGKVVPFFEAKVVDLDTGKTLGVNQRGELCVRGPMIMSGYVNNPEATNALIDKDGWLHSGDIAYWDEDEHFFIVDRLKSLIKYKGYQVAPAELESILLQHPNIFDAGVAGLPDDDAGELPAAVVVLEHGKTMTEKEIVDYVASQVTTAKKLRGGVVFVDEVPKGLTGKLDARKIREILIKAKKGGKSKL
# Chain of Follistatin (Homo sapiens) (P19883 whole entry, looked up): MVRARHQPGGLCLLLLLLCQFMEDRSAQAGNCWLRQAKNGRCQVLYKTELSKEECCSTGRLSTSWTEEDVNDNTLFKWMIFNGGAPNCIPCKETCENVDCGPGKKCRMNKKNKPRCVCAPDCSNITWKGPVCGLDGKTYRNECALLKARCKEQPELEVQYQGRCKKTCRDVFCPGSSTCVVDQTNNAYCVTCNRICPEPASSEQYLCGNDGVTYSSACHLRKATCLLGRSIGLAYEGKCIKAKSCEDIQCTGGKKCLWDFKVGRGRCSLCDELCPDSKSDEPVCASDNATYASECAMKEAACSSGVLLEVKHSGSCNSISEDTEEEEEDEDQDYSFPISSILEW
# Chain of Torsin-1A (Homo sapiens) (O14656 whole entry, looked up): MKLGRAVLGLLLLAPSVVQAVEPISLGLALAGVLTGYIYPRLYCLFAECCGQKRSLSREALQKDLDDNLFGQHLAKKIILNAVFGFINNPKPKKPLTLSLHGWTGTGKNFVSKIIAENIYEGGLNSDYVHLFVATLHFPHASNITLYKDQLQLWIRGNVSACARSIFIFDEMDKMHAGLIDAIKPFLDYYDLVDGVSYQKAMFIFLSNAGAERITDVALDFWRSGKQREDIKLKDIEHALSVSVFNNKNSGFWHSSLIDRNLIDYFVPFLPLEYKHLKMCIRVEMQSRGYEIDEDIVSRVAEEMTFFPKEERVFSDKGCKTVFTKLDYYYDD
Compound,composite z-score [1],composite z-score [2],composite z-score [3],composite z-score [4],composite z-score [5],composite z-score [6],z-score [7],composite z-score (Lefty1),composite z-score [8],z-score [9],composite z-score [10],z-score [11],z-score [12],z-score [13],z-score [14],composite z-score [15],composite z-score [16],composite z-score (Torsin-1A (Homo sapiens) [17]),composite z-score (Torsin-1A (Homo sapiens) [18]),composite z-score [19]
CCOC(=O)[C@H](CC(C)C)NC(=O)CCC1CC(OC(=O)NCc2cccc3ccccc23)CC2(CCCC(COC(=O)NCCc3ccccc3OC)O2)O1 (stereo not given in full),1.02,1.12,0.0969,0.949,0.583,0.485,0.041,1.5,0.225,0.755 (inactive),-0.0588,-1.86 (inactive),0.6 (inactive),-0.44 (inactive),0.0744 (inactive),0.556,-0.217,0.203,0.408,1.07
C=CC[C@@H]1C=C[C@H](ON=C2c3cc(OC)ccc3O[C@H](c3cccc(OC)c3)[C@H]2O)[C@@H](CO)O1,-0.738,-0.133,0.374,0.352,-0.0389,0.369,-0.102,0.873,0.499,-0.101 (inactive),-0.0596,-0.375 (inactive),0.0436 (inactive),5.59 (inactive),0.442 (inactive),0.0285,-0.182,-0.0807,-0.129,0.723
COCC(=C=CC[C@@H](O)c1ccccc1OCCO)CCO,0.0272,0.534,0.208,0.664,0.768,1.46,1.51,0.409,-0.0571,-2.02 (inactive),0.0554,0.0309 (inactive),-0.118 (inactive),0.914 (inactive),-0.732 (inactive),-0.174,-0.0074,0.635,0.518,0.156
COc1ccc(O[C@H]2C=C[C@@H](c3ccccc3)O[C@@H]2COC(=O)CCC(C)=NOC(C)CN2CCCCc3nc(C)c(C)cc32)cc1 (stereo not given in full),4.16,-0.303,0.214,-0.78,0.0731,-0.442,0.752,-0.214,0.878,0.731 (inactive),-0.133,-0.622 (inactive),-0.28 (inactive),-0.817 (inactive),0.287 (inactive),0.095,-0.0719,-0.406,-0.489,-0.0679
CO[C@@H]1COC(=O)CC=C[C@@H](C)[C@@H]2C=C[C@H](O)[C@@H](COC(=O)[C@H](C)NC(=O)CC=C[C@H]1C)O2,1.85,-0.794,-0.407,-0.734,1.11,1.73,-1.23,1.53,-0.17,1.02 (inactive),0.0389,-2.59 (inactive),-0.972 (inactive),-0.324 (inactive),0.194 (inactive),-0.408,-0.265,1.44,1.81,2.13
C=CCNC(=O)[C@H]1[C@@H]2C(=O)O[C@@H](c3ccccc3)[C@@H](c3ccccc3)N2[C@@H](c2ccc(O)cc2)[C@]12C(=O)N(C(=O)OCCOC)c1ccc(C#CC3=CCCCC3)cc12,0.692,1.22,0.723,0.892,0.379,0.248,-0.76,0.484,0.583,-0.54 (inactive),0.411,-3.95 (inactive),0.101 (inactive),-0.878 (inactive),-0.633 (inactive),0.841,0.935,0.757,1.14,1.45
O=C1O[C@@H](c2ccccc2)[C@@H](c2ccccc2)N2[C@@H](c3ccc(O)cc3)[C@]3(C(=O)Nc4ccccc43)[C@@H](C(=O)O)[C@H]12,3.02,1.2,0.49,0.508,-0.167,-0.352,-0.517,-0.351,0.547,-0.0041 (inactive),-0.0286,-4.36 (inactive),0.0547 (inactive),0.568 (inactive),0.532 (inactive),0.0078,0.0442,0.509,0.548,-0.192
CCc1cc2c(nc1CC)CCN(CCC(C)=NO[C@@H](C)c1cc(-c3c(C)cc(C)cc3C)no1)C2,0.0635,-0.22,-0.0159,0.397,-0.265,-0.2,1.69,0.388,0.0999,-0.887 (inactive),-0.0627,-2.21 (inactive),-0.626 (inactive),0.429 (inactive),0.446 (inactive),1.67,-0.0762,-0.233,0.0048,0.134
CC(C)CON=C1C[C@@H](O)[C@@H](O)[C@@H]2[C@@H]3C(=O)N([C@@H](C)c4ccccc4)C(=O)[C@@H]3CC[C@H]12,0.728,1.17,0.657,0.951,0.755,1.18,1.24,1.4,0.122,0.407 (inactive),0.257,-0.544 (inactive),1.98 (inactive),-0.383 (inactive),-0.0095 (inactive),0.528,0.168,0.466,0.477,1.58
